Measured values from the supplement of paper PMC7380943.
Where a name gives a salt, the structure may show the parent alone.

Experiments:
[1] = tested on: CLZ3 (HCA2 human fibroblast dual HR-NHEJ reporter); test: NHEJ repair efficiency (GFP+ cells) relative to control (log10 fold); higher = more non-homologous end joining; conditions: 5 µM; doxycycline 0.5 ug/mL
[2] = tested on: CLZ3 (HCA2 human fibroblast dual HR-NHEJ reporter); test: HR repair efficiency (tdTomato+ cells) relative to control (log10 fold); higher = more homologous recombination; conditions: 5 µM; doxycycline 0.5 ug/mL
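Throughout, for HR repair efficiency (tdTomato+ cells) relative to control: compound given one day before doxycycline, which switches on I-SceI endonuclease expression to create double-strand breaks within the integrated reporter.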
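Throughout, for NHEJ repair efficiency (GFP+ cells) relative to control: compound given one day ahead of doxycycline, which switches on I-SceI endonuclease to cut the chromosomally integrated reporter and create DSBs.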

SMILES | NHEJ repair efficiency (log10) [1] | HR repair efficiency (log10) [2]
Oc1cc(O)cc(/C=C/c2ccc(O)c(O)c2)c1 [Piceatannol] | 0.0759 | 0.0923
COc1cc(/C=C/C(=O)O)ccc1O [Ferulaic Acid] | -0.0555 | -0.0235
O=C(O[C@@H]1Cc2c(O)cc(O)cc2O[C@H]1c1cc(O)c(O)c(O)c1)c1cc(O)c(O)c(O)c1 [(-)Gallocatechin gallate] | -0.12 | 0.0198
C=C1C[C@]2(O)O[C@@]3(CC2=C(C)C)[C@@H](C)CC[C@@H]13 [Isocurcumenol] | -0.116 | -0.239
O=C(O)c1cc(O)c2c(c1)C(=O)c1cccc(O)c1C2=O [Rhein] | 0.0809 | -0.07
C=C(C)[C@@H]1CC[C@]2(C(=O)O)CC[C@]3(C)[C@H](CC[C@@H]4[C@@]5(C)CC[C@H](O[C@@H]6OC[C@H](O)[C@H](O)[C@H]6O[C@@H]6O[C@@H](C)[C@H](O)[C@@H](O)[C@H]6O)[C@@](C)(CO)[C@@H]5CC[C@]43C)[C@@H]12 [Anemoside A3] | 0.0688 | 0.0291
CO[C@]1(CC[C@H](C)CO[C@@H]2O[C@H](CO)[C@@H](O)[C@H](O)[C@H]2O)O[C@H]2C[C@H]3[C@@H]4CC[C@@H]5C[C@@H](O[C@@H]6O[C@H](CO)[C@H](O)[C@H](O)[C@H]6O[C@@H]6O[C@H](CO)[C@@H](O)[C@H](O)[C@H]6O)CC[C@]5(C)[C@H]4CC[C@]3(C)[C@H]2[C@@H]1C [Anemarsaponin E] | 0.0103 | -0.0664
CCCOC(=O)c1cc(O)c(O)c(O)c1 [Propyl gallate] | -0.0069 | 0.0457
COc1cc(O)cc(O)c1C(=O)/C=C/c1ccccc1 [Cardamonin] | 0.233 | -0.195
Nc1ncnc2c1ncn2[C@@H]1O[C@H](CO)[C@@H](O)[C@H]1O [Adenosine] | -0.0785 | -0.0239
C[C@@H]1CC[C@@]2(OC1)O[C@H]1C[C@H]3[C@@H]4CC=C5C[C@@H](O[C@@H]6O[C@H](CO)[C@@H](O)[C@H](O)[C@H]6O)CC[C@]5(C)[C@H]4CC[C@]3(C)[C@H]1[C@@H]2C [Diosgenin glucoside] | -0.0975 | 0.0102
COc1cc2c(cc1OC)-c1cc3ccc(OC)c(OC)c3c[n+]1CC2 [Palmatine hydrochloride] | 0.0374 | 0.0612
CC1(C)CC[C@]2(C(=O)O[C@@H]3O[C@H](CO)[C@@H](O)[C@H](O)[C@H]3O)CC[C@]3(C)C(=CC[C@@H]4[C@@]5(C)CC[C@H](O[C@@H]6O[C@H](C(=O)O)[C@@H](O)[C@H](O)[C@H]6O[C@@H]6O[C@H](CO)[C@@H](O)[C@H](O)[C@H]6O)C(C)(C)[C@@H]5CC[C@]43C)[C@@H]2C1 [Chikusetsusaponin V] | 0.0351 | 0.0384
CC[C@H](CC[C@@H](C)[C@H]1CC[C@H]2[C@@H]3CC=C4C[C@@H](O[C@@H]5O[C@H](CO)[C@@H](O)[C@H](O)[C@H]5O)CC[C@]4(C)[C@H]3CC[C@]12C)C(C)C [Daucosterol] | -0.00976 | 0.0626
COc1cc2ccc(=O)oc2c(OC)c1O [Isofraxidin] | -0.0516 | -0.153
COc1ccc2c(c1O)-c1c(O)c(OC)cc3c1[C@H](C2)[N+](C)(C)CC3 [Magnoflorine iodide] | 0.122 | -0.0243
COc1cc(/C=C/C(=O)O)ccc1O [Sodium Ferulate] | -0.0171 | 0.0132
Oc1ccc2c(c1)OCO2 [Sesamol] | 0.111 | 0.234
O=C(/C=C/c1ccc(O)c(O)c1)O[C@H](C(=O)O)[C@H](OC(=O)/C=C/c1ccc(O)c(O)c1)C(=O)O [Chicoric Acid] | 0.0111 | 0.107
CC1(C)[C@@H](O[C@H]2O[C@H](C(=O)O)[C@@H](O)[C@H](O)[C@H]2O[C@@H]2O[C@H](C(=O)O)[C@@H](O)[C@H](O)[C@H]2O)CC[C@]2(C)[C@H]3C(=O)C=C4[C@@H]5C[C@@](C)(C(=O)O)CC[C@]5(C)CC[C@@]4(C)[C@]3(C)CC[C@@H]12 [Glycyrrhizic acid] | 0.142 | -0.0143
O[C@@H]1[C@@H](O)[C@@H](OC/C=C/c2ccccc2)O[C@H](CO[C@@H]2OC[C@H](O)[C@H](O)[C@H]2O)[C@H]1O [Rosavin] | 0.0495 | 0.148
C[C@@H]1O[C@@H](O[C@H]2[C@H](Oc3cc(O)c(C(=O)CCc4ccc(O)cc4)c(O)c3)O[C@H](CO)[C@@H](O)[C@@H]2O)[C@H](O)[C@H](O)[C@H]1O | -0.0363 | -0.0118
